FBA Mtb inh – Mtb FBA enzyme inhibitors, primary screen, biochemical, fluorescence, strain H37Rv; purified M. tuberculosis FBA, fluorescence read-out; inhibition, % at 1 µM; 360,000 compounds, 2.3% hits; AID 588726, 2011
Target sequence (P9WQA3 whole entry, looked up): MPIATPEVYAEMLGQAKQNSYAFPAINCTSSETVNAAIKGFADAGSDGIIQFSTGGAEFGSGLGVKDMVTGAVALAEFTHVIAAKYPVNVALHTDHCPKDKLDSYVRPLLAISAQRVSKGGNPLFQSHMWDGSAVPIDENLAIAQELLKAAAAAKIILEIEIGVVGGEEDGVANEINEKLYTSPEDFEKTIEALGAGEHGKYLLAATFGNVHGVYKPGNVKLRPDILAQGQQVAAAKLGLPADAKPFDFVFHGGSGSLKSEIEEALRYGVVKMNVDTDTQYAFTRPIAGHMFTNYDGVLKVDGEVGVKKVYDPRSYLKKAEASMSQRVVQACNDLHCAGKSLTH
Rv3671c protease – Rv3671c serine protease inhibitors, primary screen, biochemical, fluorescence polarization, M. tuberculosis H37Rv. P9WHR9. inhibition, % at 5.96 µM. 320,000 compounds, 0.048% hits; in the data active means inhibition above about 38%;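 further: extracellular domain of Rv3671c used as enzyme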
Target sequence (P9WHR9 whole entry, looked up, the tested form may be a part): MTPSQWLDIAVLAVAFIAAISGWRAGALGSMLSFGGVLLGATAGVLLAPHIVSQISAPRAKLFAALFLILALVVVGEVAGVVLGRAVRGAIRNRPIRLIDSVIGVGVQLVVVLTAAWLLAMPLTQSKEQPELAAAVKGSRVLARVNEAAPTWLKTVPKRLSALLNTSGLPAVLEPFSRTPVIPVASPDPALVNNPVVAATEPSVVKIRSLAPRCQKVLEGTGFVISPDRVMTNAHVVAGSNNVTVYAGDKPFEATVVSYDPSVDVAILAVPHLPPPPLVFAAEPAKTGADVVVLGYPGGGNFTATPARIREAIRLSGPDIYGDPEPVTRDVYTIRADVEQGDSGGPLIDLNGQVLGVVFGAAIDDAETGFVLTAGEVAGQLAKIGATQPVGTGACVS
GDH-TPI counter-1 – GDH-TPI coupling enzyme inhibitors, primary screen, artefact control for M. tuberculosis FBA inhibitor project, biochemical, absorbance, full deck. inhibition, % at 4.8 µM. 360,000 compounds, 1.2% hits. GDH-TPI coupled enzyme counterscreen, NADH absorbance; in the data active means inhibition above about 30%
FadD28 FP inh – inhibitors of FadD28 bisubstrate probe binding, primary screen, biochemical, fluorescence polarization, single point; inhibition, % at 12.5 µM; Mycobacterium tuberculosis FadD28 fatty-acid-AMP ligase; 360,000 compounds, 0.22% hits; in the data active means inhibition above about 8.5%, passing the limit was not always enough
BioA inh – M. tuberculosis BioA enzyme inhibitors, primary screen, biochemical, plate reader, single point, HTS | 7,8-diaminopelargonic acid synthase BioA (Mycobacterium tuberculosis) | purified M. tuberculosis BioA enzyme | inhibition, % at 9.99 µM | 360,000 compounds, 0.096% hits; in the data active means inhibition above about 40%
Mtb FBA inh conf – M. tuberculosis aldolase blockers, biochemical, fluorescence, strain H37Rv, confirmation. shares compounds with FBA Mtb inh. purified M. tuberculosis FBA, fluorescence read-out. inhibition, % at 1 µM. 5,600 compounds, 78% hits
GDH-TPI counter-2 – GDH-TPI coupling enzyme inhibitors, artefact control for M. tuberculosis FBA inhibitor project, biochemical, fluorescence, high throughput; GDH-TPI coupled enzyme counterscreen; shares compounds with FBA Mtb inh; inhibition, % at 1 µM; 5,600 compounds, 81% hits; in the data active means inhibition above about 10%
Each line names hits and unclear results; the compound was inactive in the other large screens (follow-up assays come after a bar, where shown); ! = repeats disagree. The list is not random: actives were taken first. Their share in the collection is about 3%. Unless noted, no stated cut-off is given here; in the data, active means inhibition above about 27%; inactive means the rest.

CC=Cc1ccc2n(c1=O)C[C@H]1[C@H](CO)[C@@H](C(=O)NCCc3cn(C)cn3)[C@@H]2N1C(=O)C1CCCC1 (mixture of isomers)	none (no result: FBA Mtb inh, Rv3671c protease, GDH-TPI counter-1, FadD28 FP inh)
CN(C)S(=O)(=O)c1ccc(NC(=O)c2cc(-c3cccs3)nc3ccccc23)cc1	none
COC(=O)C1=CN(Cc2cccs2)C=C(C(=O)OC)C1c1cccc(Cl)c1	FBA Mtb inh 71.1 | Mtb FBA inh conf 64.9 | GDH-TPI counter-2 53.4
C[C@H](O)[C@@H]1C(=O)N2CCc3c([nH]c4ccccc34)[C@@H]2C[C@@H]1N(C)C(=O)Nc1cccc2ccccc12	FBA Mtb inh 73.8 (no result: Rv3671c protease, GDH-TPI counter-1) | Mtb FBA inh conf inactive | GDH-TPI counter-2 24.1
C[C@H](CO)N1C[C@H](C)[C@H](CN(C)C(=O)CCCN(C)C)OCCCC[C@H](C)Oc2ccc(NS(=O)(=O)c3ccccc3)cc2C1=O	none (no result: FBA Mtb inh, Rv3671c protease, GDH-TPI counter-1, FadD28 FP inh)
CSc1ccc(C2Nc3cccc4cccc(c34)N2)cc1	none
Cc1ccc(C)c(C2NC(=O)c3ccccc3N2)c1 (stereo unspecified)	FBA Mtb inh 62.9 | Mtb FBA inh conf 92.6 | GDH-TPI counter-2 71.9
CO[C@@H]1CN(C)C(=O)c2cc(NC(C)=O)ccc2OC[C@H](C)N(C(=O)C2CCCCC2)C[C@@H]1C	none (no result: FBA Mtb inh, Rv3671c protease, GDH-TPI counter-1, FadD28 FP inh)
C[C@H](CO)N1C[C@H](C)[C@@H](CN(C)C(=O)OCc2ccccc2)OCc2cnnn2CCCC1=O	none (no result: FBA Mtb inh, Rv3671c protease, GDH-TPI counter-1, FadD28 FP inh)
COc1ccc(CN(C)C[C@H]2OCCCC[C@@H](C)Oc3ccc(NC(=O)Nc4ccc(F)cc4)cc3C(=O)N([C@@H](C)CO)C[C@H]2C)cc1	none (no result: FBA Mtb inh, Rv3671c protease, GDH-TPI counter-1, FadD28 FP inh)
CC(C)CC#Cc1ccc2c(c1)O[C@@H](CN(C)C(=O)Cc1cccnc1)[C@H](C)CN([C@@H](C)CO)S2(=O)=O	none (no result: FBA Mtb inh, Rv3671c protease, GDH-TPI counter-1, FadD28 FP inh)
C[C@@H]1CN([C@@H](C)CO)C(=O)c2cc(NS(=O)(=O)c3ccc(F)cc3)ccc2O[C@@H](C)CCCCO[C@@H]1CN(C)C(=O)CCC(F)(F)F	none (no result: FBA Mtb inh, Rv3671c protease, GDH-TPI counter-1, FadD28 FP inh)
CCC1CCCCN1C(=O)c1cc2c(=O)n3cccc(C)c3nc2s1 (stereo unspecified)	none
CC1CCCN(C(=O)c2cc3c(=O)n4ccccc4nc3s2)C1 (stereo unspecified)	FBA Mtb inh 59.5 | Mtb FBA inh conf 49.8 | GDH-TPI counter-2 29.7
Cc1cc(C)n(-c2nc(NCc3cccnc3)c3c4c(sc3n2)COC(C)(C)C4)n1	FBA Mtb inh 62.9 | Mtb FBA inh conf 80.5 | GDH-TPI counter-2 62.7
CC(C)NC(=O)N(C)C[C@H]1Oc2ccc(NS(=O)(=O)c3cn(C)cn3)cc2CC(=O)N([C@H](C)CO)C[C@H]1C	none (no result: FBA Mtb inh, Rv3671c protease, GDH-TPI counter-1, FadD28 FP inh)
CC[C@]12c3[nH]c4cc(-c5ccco5)ccc4c3CCN1C(=O)[C@@H](CC(=O)NCCc1ccccn1)C[C@@H]2C(=O)N1CCN(C(=O)C2CC2)CC1	FBA Mtb inh 30 (no result: Rv3671c protease) | Mtb FBA inh conf 47 | GDH-TPI counter-2 33
CC(C)NC(=O)c1cc(-c2cccs2)nc2ccccc12	FBA Mtb inh 71 | Mtb FBA inh conf 145 | GDH-TPI counter-2 113
COc1ccc([C@H]2C=C(C(=O)N3CCCCC3)O[C@@H](OCc3ccc(CO)cc3)C2)cc1	none (no result: FBA Mtb inh, Rv3671c protease, GDH-TPI counter-1, FadD28 FP inh)
COc1ccc2c(c1)cc(C(=O)N[C@H](C(=O)N1CCC(C(=O)O)CC1)C(C)C)n2C	FBA Mtb inh 65 | Mtb FBA inh conf 120 | GDH-TPI counter-2 99
Cc1cccn2c(=O)c3cc(C(N)=S)c(=N)n(CCCOC(C)C)c3nc12	FBA Mtb inh 63 | Mtb FBA inh conf inactive | GDH-TPI counter-2 inactive
Cc1c(Cc2ccccc2)c(=O)oc2cc(OCC(=O)NCC3CCC(C(=O)O)CC3)ccc12 (stereo unspecified)	FBA Mtb inh 104.1, GDH-TPI counter-1 34.3 | Mtb FBA inh conf inactive | GDH-TPI counter-2 inactive
Cc1cc(=O)oc2c(C)c(OCC(=O)NCC3CCC(C(=O)O)CC3)ccc12 (stereo unspecified)	none
O=C(NCc1ccc2c(c1)OCO2)C1CCCCC1	none
Cc1nn(Cc2ccccc2Cl)c2sc(C(=O)Nc3ccccc3N3CCOCC3)cc12	FBA Mtb inh 97 (no result: BioA inh) | Mtb FBA inh conf 72 | GDH-TPI counter-2 64
COc1ccc(CCNC(=O)COc2ncnc3cc([N+](=O)[O-])ccc23)cc1	none (no result: BioA inh)
Cn1c2ccccc2c2c(C(=O)NCCCN3CCCC3=O)cn(C3CCCCC3)c(=O)c21	FBA Mtb inh 35 | Mtb FBA inh conf 98 | GDH-TPI counter-2 85
C[C@@H]1CN([C@@H](C)CO)C(=O)c2cc(NC(=O)C3CCCCC3)ccc2O[C@@H](C)CCCCO[C@H]1CN(C)C(=O)CCCN(C)C	none (no result: FBA Mtb inh, Rv3671c protease, GDH-TPI counter-1, FadD28 FP inh)
CO[C@H]1CN(C)C(=O)c2ccc(NS(=O)(=O)c3ccccc3)cc2OC[C@@H](C)N(Cc2cccnc2)C[C@H]1C	none (no result: FBA Mtb inh, Rv3671c protease, GDH-TPI counter-1, FadD28 FP inh)
CC(=O)Nc1cnc(-c2ccc3c(c2)OCO3)cn1	none (no result: Rv3671c protease)
O=C(Nc1ccc(N2CCCC(O)C2)cc1)c1snc2c(=O)[nH]cnc12 (stereo unspecified)	none
CC1CCN(c2oc(Cc3cccc4ccccc34)nc2C#N)CC1	none
Cc1cccc(NC(=O)CNC(=O)COc2ccc(-c3ccc(C#N)cc3)cc2)c1C	FBA Mtb inh 29 (no result: BioA inh) | Mtb FBA inh conf 101 | GDH-TPI counter-2 80
COc1cccc(NC(=O)CN(C)C(=O)c2cc(-c3ccc(C)o3)nc3ccccc23)c1	FBA Mtb inh 55.9 | Mtb FBA inh conf 37.2 | GDH-TPI counter-2 39.5
CO[C@@H]1CN(C)C(=O)c2ccc(NS(C)(=O)=O)cc2OC[C@H](C)N(CCC(F)(F)F)C[C@H]1C	none (no result: FBA Mtb inh, Rv3671c protease, GDH-TPI counter-1, FadD28 FP inh)
C[C@H](CO)N1C[C@H](C)[C@H](CN(C)C(=O)Nc2ccc(F)cc2)Oc2ncc(C#CCN(C)C)cc2C1=O	none (no result: FBA Mtb inh, Rv3671c protease, GDH-TPI counter-1, FadD28 FP inh)
Cc1ccccc1-c1nc(C#N)c(N2CCCCC2)o1	FBA Mtb inh 70.4 | Mtb FBA inh conf inactive | GDH-TPI counter-2 inactive
CCCc1nc(N2CCOCC2)c(C#N)c2c1CCCC2	FBA Mtb inh 30.3 | Mtb FBA inh conf 168.5 | GDH-TPI counter-2 140.9
CCc1c(C)c2ccc(OCC(=O)NCC3CCC(C(=O)O)CC3)c(C)c2oc1=O (stereo unspecified)	FBA Mtb inh 38.5 | Mtb FBA inh conf 166.6 | GDH-TPI counter-2 133.7
COc1cccc(/C=N/NC(=O)Cn2cnc3c2c(=O)n(C)c(=O)n3C)c1OC	FBA Mtb inh 30 | Mtb FBA inh conf inactive | GDH-TPI counter-2 inactive
Cc1ccc(-c2ccc(CCC(=O)O)n2CC2CCCO2)cc1 (stereo unspecified)	FBA Mtb inh 41 (no result: BioA inh) | Mtb FBA inh conf 92 | GDH-TPI counter-2 60
COc1ccc2c(c1)NP(=S)(c1ccccc1)N2C (stereo unspecified)	FBA Mtb inh 27 (no result: Rv3671c protease) | Mtb FBA inh conf 67 | GDH-TPI counter-2 55
CC(Oc1ccc2c3c(c(=O)oc2c1)CCC3)C(=O)NCc1ccccn1 (stereo unspecified)	none
CCc1ccc(-c2nc(SCC(=O)c3c(N)n(C)c(=O)n(C)c3=O)n[nH]2)cc1	FBA Mtb inh 29.2 | Mtb FBA inh conf 69.0 | GDH-TPI counter-2 55.8
Cc1cc(C)c2c(N)c3cccc(C)c3nc2n1	FBA Mtb inh 65 (no result: BioA inh) | Mtb FBA inh conf 133 | GDH-TPI counter-2 111
Cc1nc2c(-c3ccc(Cl)cc3)c(C)[nH]n2c(=O)c1Cc1ccccc1	FBA Mtb inh 39.0 (no result: BioA inh) | Mtb FBA inh conf inactive | GDH-TPI counter-2 inactive
